Legend:
Test in all cases: protein-binding microarray (PBM); PBM: ~300 nM protein, 6 mM HEPES pH 7.8, 80 mM KCl, 0.5 mM EDTA, 0.5 mM EGTA, 6% glycerol, 35 ng/ul poly-dIdC, 1% milk, 1 h, room temperature; Ap Aiptasia and Nv Nematostella (sea anemones) / Co Capsaspora / Aq Amphimedon (sponge) / Dm Drosophila / Hu human; RHD is the Rel homology domain; high values mean tight binding
Details in all cases: dsDNA, one strand shown
GST-Ap-NF-kB RHD = target: T1, GST-Ap-NF-kB RHD (Exaiptasia pallida (Aiptasia), UniProt A0A913YAJ5 2-422)
T1 sequence: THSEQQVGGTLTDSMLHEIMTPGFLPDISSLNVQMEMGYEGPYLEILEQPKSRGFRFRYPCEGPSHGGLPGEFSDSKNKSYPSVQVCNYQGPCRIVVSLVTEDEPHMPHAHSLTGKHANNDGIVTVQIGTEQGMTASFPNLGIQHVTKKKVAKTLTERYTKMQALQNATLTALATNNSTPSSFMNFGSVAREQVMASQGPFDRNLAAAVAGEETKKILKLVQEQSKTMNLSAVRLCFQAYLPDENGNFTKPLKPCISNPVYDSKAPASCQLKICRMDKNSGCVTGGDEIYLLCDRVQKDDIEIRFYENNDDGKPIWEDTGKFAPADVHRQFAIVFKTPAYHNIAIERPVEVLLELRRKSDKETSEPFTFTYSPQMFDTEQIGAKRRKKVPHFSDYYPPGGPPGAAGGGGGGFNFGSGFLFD

[1] = target: T2, GST-Nv-NF-kB (Cys allele) (Nematostella vectensis, UniProt E5G601 2-411)
T2 sequence: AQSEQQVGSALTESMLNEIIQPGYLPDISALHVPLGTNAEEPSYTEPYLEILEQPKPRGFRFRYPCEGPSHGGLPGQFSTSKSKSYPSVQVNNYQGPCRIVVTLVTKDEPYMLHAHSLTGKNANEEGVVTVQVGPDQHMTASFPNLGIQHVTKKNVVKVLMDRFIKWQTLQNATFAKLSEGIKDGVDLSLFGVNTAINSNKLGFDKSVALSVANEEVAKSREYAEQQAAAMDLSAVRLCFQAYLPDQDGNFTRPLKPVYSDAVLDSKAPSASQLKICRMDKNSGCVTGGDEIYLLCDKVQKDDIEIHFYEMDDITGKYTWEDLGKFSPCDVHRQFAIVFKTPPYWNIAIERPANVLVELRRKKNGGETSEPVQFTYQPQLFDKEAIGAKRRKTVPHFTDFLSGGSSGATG

GST-Co-NF-kB = target: T3, GST-Co-NF-kB (Capsaspora owczarzaki, UniProt F1ARL5 200-546)
T3 sequence: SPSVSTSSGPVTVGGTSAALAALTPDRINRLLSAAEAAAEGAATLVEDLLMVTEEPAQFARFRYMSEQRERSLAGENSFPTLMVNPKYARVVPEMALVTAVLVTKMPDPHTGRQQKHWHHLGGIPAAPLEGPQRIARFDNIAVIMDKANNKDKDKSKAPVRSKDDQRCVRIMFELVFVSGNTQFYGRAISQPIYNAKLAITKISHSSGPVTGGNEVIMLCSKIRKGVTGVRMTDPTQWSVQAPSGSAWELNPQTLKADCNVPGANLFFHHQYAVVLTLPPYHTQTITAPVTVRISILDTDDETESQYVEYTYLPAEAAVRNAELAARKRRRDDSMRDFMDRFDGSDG

GST-Dm-Relish = target: T4, GST-Dm-Relish (Drosophila melanogaster, UniProt Q94527 99-473)
T4 sequence: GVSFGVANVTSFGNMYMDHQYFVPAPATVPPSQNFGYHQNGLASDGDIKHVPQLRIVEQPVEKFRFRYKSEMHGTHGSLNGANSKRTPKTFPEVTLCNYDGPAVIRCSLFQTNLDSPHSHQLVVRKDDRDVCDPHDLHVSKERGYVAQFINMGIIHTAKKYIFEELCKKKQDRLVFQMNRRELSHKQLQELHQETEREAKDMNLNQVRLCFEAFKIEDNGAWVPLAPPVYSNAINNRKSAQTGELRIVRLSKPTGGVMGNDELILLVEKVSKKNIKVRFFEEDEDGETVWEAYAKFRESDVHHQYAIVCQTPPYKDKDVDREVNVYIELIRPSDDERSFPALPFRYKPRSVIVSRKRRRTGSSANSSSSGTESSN

GST-Aq-NF-kB = target: T5, GST-Aq-NF-kB (Amphimedon queenslandica, UniProt A9Y5G7 2-389)
T5 sequence: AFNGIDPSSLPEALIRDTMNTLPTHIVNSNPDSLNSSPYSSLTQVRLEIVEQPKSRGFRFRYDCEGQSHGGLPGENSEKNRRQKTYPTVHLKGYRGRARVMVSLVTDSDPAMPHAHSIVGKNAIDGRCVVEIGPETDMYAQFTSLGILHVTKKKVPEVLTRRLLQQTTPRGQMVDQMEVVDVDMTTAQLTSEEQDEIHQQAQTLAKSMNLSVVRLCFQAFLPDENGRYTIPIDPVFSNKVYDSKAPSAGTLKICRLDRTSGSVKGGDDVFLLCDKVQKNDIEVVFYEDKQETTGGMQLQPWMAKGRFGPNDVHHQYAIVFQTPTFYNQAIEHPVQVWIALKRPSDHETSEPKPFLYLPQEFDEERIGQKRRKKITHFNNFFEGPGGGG

| Sequence | binding signal (GST-Ap-NF-kB RHD) [z-score] | binding signal [1] [z-score] | binding signal (GST-Co-NF-kB) [z-score] | binding signal (GST-Dm-Relish) [z-score] | binding signal (GST-Aq-NF-kB) [z-score] |
| --- | --- | --- | --- | --- | --- |
| CCGATTAACATCATAAGCGGGGATGATGTTAATCGGGTCTTGATTCGCTTGACGCTGCTG | 3.32 | 3.81 | 4.81 | 2.26 | 3.7 |
| CCGATTAACATCAGGAGTTTCCCTGATGTTAATCGGGTCTTGATTCGCTTGACGCTGCTG | 4.6 | 6.51 | 3.2 | 4.94 | 8.06 |
| CCGATTAACATCAGGAATTCCCATGATGTTAATCGGGTCTTGATTCGCTTGACGCTGCTG | 6.4 | 5.88 | 4.61 | 7.97 | 7.09 |
| CCGATTAACATCAGGGGACGCACTGATGTTAATCGGGTCTTGATTCGCTTGACGCTGCTG | 4.45 | 4.2 | 2.19 | 5.79 | 4.68 |
| CCGATTAACATCAAGTCCCCCAATGATGTTAATCGGGTCTTGATTCGCTTGACGCTGCTG | 4.26 | 3.66 | 3.84 | 2.8 | 3.76 |
| CCGATTAACATCAAAGGTCCCCCTGATGTTAATCGGGTCTTGATTCGCTTGACGCTGCTG | 6.07 | 4.14 | 4.7 | 4.42 | 4.58 |
| CCGATTAACATCAGGGGGGGTCATGATGTTAATCGGGTCTTGATTCGCTTGACGCTGCTG | 3.99 | 2.96 | 3.31 | 3.85 | 3.54 |
| CCGATTAACATCAGGGGATCTACTGATGTTAATCGGGTCTTGATTCGCTTGACGCTGCTG | 5.31 | 4.68 | 1.96 | 9.02 | 5.74 |
| CCGATTAACATCAGATTTTTCCCTGATGTTAATCGGGTCTTGATTCGCTTGACGCTGCTG | 3.33 | 5.35 | 5.52 | 1.54 | 5.5 |
| CCGATTAACATCAAAAAAACCCATGATGTTAATCGGGTCTTGATTCGCTTGACGCTGCTG | 3.72 | 4.44 | 1.87 | 6.31 | 5.47 |
| CCGATTAACATCAGGGACTCCCATGATGTTAATCGGGTCTTGATTCGCTTGACGCTGCTG | 5.29 | 4.05 | 1.08 | 9.01 | 4.46 |
| CCGATTAACATCAATCCCCCCCGTGATGTTAATCGGGTCTTGATTCGCTTGACGCTGCTG | 6.49 | 4.68 | 7.66 | 6.77 | 5.33 |
| CCGATTAACATCAGGGTAAAACCTGATGTTAATCGGGTCTTGATTCGCTTGACGCTGCTG | 1.98 | 3.16 | 1.9 | 3.45 | 6.02 |
| CCGATTAACATCAGACTTCCCCATGATGTTAATCGGGTCTTGATTCGCTTGACGCTGCTG | 4.7 | 5.64 | 4.24 | 4.24 | 4.9 |
| CCGATTAACATCAATTCCCAAGGTGATGTTAATCGGGTCTTGATTCGCTTGACGCTGCTG | 1.3 | 1.9 | 2.02 | 1.17 | 1.55 |
| CCGATTAACATCAGGAACTACCCTGATGTTAATCGGGTCTTGATTCGCTTGACGCTGCTG | 2.97 | 2.75 | 1.33 | 3.64 | 5.04 |
| CCGATTAACATCAAGGATTCCCGTGATGTTAATCGGGTCTTGATTCGCTTGACGCTGCTG | 2.73 | 3.43 | 3.1 | 6.9 | 3.92 |
| CCGATTAACATCAATTTCCCATATGATGTTAATCGGGTCTTGATTCGCTTGACGCTGCTG | 1.56 | 3.3 | 2.34 | 2.14 | 2.17 |
| CCGATTAACATCAGGGGGGGTTATGATGTTAATCGGGTCTTGATTCGCTTGACGCTGCTG | 6.15 | 3.92 | 4.45 | 6.55 | 5.06 |
| CCGATTAACATCAATATTTACCCTGATGTTAATCGGGTCTTGATTCGCTTGACGCTGCTG | 1.68 | 3.08 | 3.33 | 1.66 | 2.34 |
| CCGATTAACATCACTAAATTCCCTGATGTTAATCGGGTCTTGATTCGCTTGACGCTGCTG | 3.8 | 5.35 | 4.15 | 3.63 | 4.56 |
| CCGATTAACATCAAATCACCCCCTGATGTTAATCGGGTCTTGATTCGCTTGACGCTGCTG | 4.73 | 4.59 | 6.61 | 4.37 | 5.32 |
| CCGATTAACATCAGGAGAACCCCTGATGTTAATCGGGTCTTGATTCGCTTGACGCTGCTG | 4 | 3.59 | 1.26 | 3.65 | 5.68 |
| CCGATTAACATCAGTTCCCCCCATGATGTTAATCGGGTCTTGATTCGCTTGACGCTGCTG | 6.36 | 4.32 | 8.97 | 3.62 | 3.91 |
| CCGATTAACATCAAGAGTTTCCCTGATGTTAATCGGGTCTTGATTCGCTTGACGCTGCTG | 4.29 | 5.34 | 3.98 | 2.43 | 5.12 |
| CCGATTAACATCAGGACACCCCCTGATGTTAATCGGGTCTTGATTCGCTTGACGCTGCTG | 6.35 | 5.22 | 2.5 | 6.86 | 7.67 |
| CCGATTAACATCAGGGGGAGAGATGATGTTAATCGGGTCTTGATTCGCTTGACGCTGCTG | 3.84 | 3.66 | 5.69 | 1.45 | 3.54 |
